Experimental data from PubChem BioAssay (NCATS).
Results filed as inconclusive are left out. Activity calls are given as the source filed them. Calls follow the shape of the dose curve; as a rule, active = well fitted inhibition curve with a large enough effect; inconclusive = small, poorly fitted or top-dose-only effect; inactive = flat fitted curve, though single readings scatter. Square brackets hold non-standard residues; d marks the D form. Peptide text beside a SMILES is read from it. * marks the point of attachment. ξ: configuration not given here. ξTyr(βOH) = NC(C(=O)O)C(O)c1ccc(O)cc1; AMC = Cc1cc(=O)oc2cc(N*)ccc12; Cbz = O=C(OCc1ccccc1)*

Molecular target: Aldehyde dehydrogenase, mitochondrial (Homo sapiens) (UniProt P05091)
Experiment: qHTS for Inhibitors of the Aldehyde Dehydrogenase Family (ALDH2) Primary screen (AID 2061308);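 also: plate controls were vehicle for no effect and reference inhibitor for full effect; nearly all actives have a fitted effect of over 55% in size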
Settings: ALDH2 enzyme inhibition qHTS, 1536-well; series mostly up to 56 µM; activity change, negative = inhibition: at the top concentration

Compound	activity change, negative = inhibition
CC1=C(C(=O)O)/C(=C/CO[C@@H]2O[C@H](COC(=O)/C=C/c3ccc(O)cc3)[C@@H](O)[C@H](O)[C@H]2O)C(O)C1 (stereo partly drawn)	-10.1% [at 28 µM] (inactive)
CC1=C(C(=O)O)/C(=C\CO[C@@H]2O[C@H](CO)[C@@H](O)[C@H](O)[C@H]2O)C(OC(=O)/C=C/c2ccc(O)cc2)C1 (stereo partly drawn)	9.2% [at 28 µM] (inactive)
N#Cc1cccc(C(=O)Nc2cc(-c3ccccc3)nn2-c2ccccc2)c1	8.07% (inactive)
CC(C)=CCC/C(C)=C/CC/C(C)=C/CC[C@]1(C)CCc2cc(O)cc(C)c2O1	-4.09% [at 28 µM] (inactive)
COc1ccc(OC2OC(CO[C@@H]3O[C@@H](C)[C@H](O)[C@@H](O)[C@H]3O)C(O)C(O)C2O)cc1OC (stereo partly drawn)	-10.9% [at 28 µM] (inactive)
Cc1ccc(-c2ncc[nH]2)cc1NC(=O)c1ccc(OCc2ccccn2)cc1	-14% (inactive)
CC1=CC(=O)[C@]2(O[C@@H]3O[C@@H](C)[C@H](O)[C@@H](O)[C@H]3OC(=O)/C=C/c3ccccc3)C=CO[C@@H](O[C@@H]3O[C@H](CO)[C@@H](O)[C@H](O)[C@H]3O)[C@H]12	-2.1% [at 16.9 µM] (inactive)
CC(C)C(C(=O)N(C)C(C)C(N)=O)N(C)C(=O)C1CCCN1C(=O)/C=C/C=C/C(O)C(C)O (stereo not drawn)	7.01% [at 28 µM] (inactive)
CC(=O)NC1C(OC2CCC3(C)C(CCC4(C)C3CC=C3C5CC(C)(C)CCC5(C(=O)O)C(O)CC34C)C2(C)C)OC(CO)C(O)C1O (stereo not drawn)	-5.46% [at 16.9 µM] (inactive)
CC(=O)O[C@H]1[C@@]2(O)C[C@H](C)[C@H](OC(=O)c3ccccc3)[C@@H]2[C@@H](OC(=O)CO)[C@]2(OC(C)=O)C[C@H]3C(=O)C(C)(C)C[C@@H]3[C@@]1(C)[C@H]2OC(C)=O	-3.01% [at 16.9 µM] (inactive)
CC1CCC2C(C)(C)C(O)C(O)CC2(C)C12Cc1c(O)cc(CO)c(C=O)c1O2 (stereo not drawn)	-4.11% [at 28 µM] (inactive)
CC(=O)OC1(C)CC(O)C2(O)C=COC(OC3OC(CO)C(O)C(O)C3O)C12 (stereo not drawn)	0.733% [at 28 µM] (inactive)
C[C@@H]1C(=O)O[C@H]2C[C@]34[C@H]5C[C@@H](C(C)(C)C)[C@]36[C@@H](OC(=O)[C@H]6O)O[C@]4(C(=O)O5)[C@]21O	6.67% [at 28 µM] (inactive)
COC(=O)C1=COC(O[C@@H]2O[C@H](CO)[C@@H](O)[C@H](O)[C@H]2O)[C@@H]2[C@@](C)(O)[C@@H](OC(=O)/C=C/c3ccccc3)C[C@]12O (stereo partly drawn)	-1.71% [at 28 µM] (inactive)
COC1OC(O)C2(CCC3(O2)C(C)CC2OC(=O)C4(C)CCCC3(C)C24)C1O (stereo not drawn)	5.9% (inactive)
CC1(CO)CC(O)C2(C)CCC3(C)C(=CCC4C5(C=O)CCC(OC6OC(C(=O)O)C(O)C(O)C6OC6OC(C(=O)O)C(O)C(O)C6O)C(C)(C)C5CCC43C)C2C1 (stereo not drawn)	-6.49% [at 16.9 µM] (inactive)
O=C(O)CC/C=C\C[C@H]1CO[C@@H](c2ccccc2Cl)O[C@H]1c1ccccc1O	0.567% (inactive)
CC(C)C1NC(=O)CNC(=O)C2CCCN2C(=O)C(Cc2c[nH]c3ccccc23)NC(=O)CNC(=O)C(C(O)c2ccc(O)cc2)NC(=O)CNC1=O (stereo not drawn) (cyclo(G[ξTyr(βOH)]GWPGV); configuration not given here)	-0.0859% [at 16.9 µM] (inactive)
Cc1cc(=O)oc2cc(NC(=O)[C@H](CCC(=O)O)NC(=O)[C@H](CC(C)C)NC(=O)[C@H](CC(C)C)NC(=O)OCc3ccccc3)ccc12 (Cbz-Leu-Leu-Glu-{AMC})	-5.3% (inactive)
C/C=C(\C)C(=O)O[C@@H](C)[C@H]1CC[C@]2(O)C3CCC4C[C@@H](OC5CC(OC)C(OC6CC(OC)C(OC7CC(OC)C(OC8OC(C)C(OC9OC(CO)C(O)C(O)C9O)C(OC)C8O)C(C)O7)C(C)O6)C(C)O5)CC[C@]4(C)C3[C@H](O)[C@@H](O)[C@]12C (stereo partly drawn)	4.67% [at 11.2 µM] (inactive)
N#Cc1cc(CN2CCC(Nc3ncnc4sc(Cl)cc34)CC2)ccc1F	-7.29% (inactive)
CC1(O)CCCC2(C)C1CCC13CC(CO)C(CCC12)C3 (stereo not drawn)	-5.08% (inactive)
O=C(Cc1ccc(Cl)cc1)Nc1cnccc1C(=O)O	-16.6% (inactive)
C=C[C@@]1(C)CCC2C(=CCC3[C@]2(C)CCC[C@@]3(C)C(=O)O)C1 (stereo partly drawn)	-11.2% (inactive)
C=C1CCC2C(C)(C)CC(O)CC2(C)C1CCC(C)CC(=O)O (stereo not drawn)	-11.6% (inactive)
CO[C@@H]1CC(OC2CCC3(C)C(CCC45CCC(C6=CC(=O)OC6)C(C)(CCC43)C5=O)C2)O[C@H](C)[C@@H]1O[C@@H]1O[C@H](CO[C@@H]2O[C@H](CO)[C@@H](O)[C@H](O)[C@H]2O)[C@@H](O)[C@H](O)[C@H]1O (stereo partly drawn)	-1.01% [at 16.9 µM] (inactive)
O=C(Nc1nc2cc(C(F)(F)F)cc(NC3CC3)n2n1)c1cccnc1	1.65% (inactive)
COc1ccc([C@H]2Cc3cccc(O)c3C(=O)O2)cc1	52.2% (inactive)
